# TGFb SMAD3 inh = inhibitors of TGF-b signaling | HepG2 CAGA-GFP TGF-b/SMAD3 reporter, GFP fluorescence, 18 h; TGF-beta stimulated, 500 pg/mL final | Potency, µM (doses to about 46.1 µM), inactives show top-dose activity, negative = inhibition, actives largely listed as inhibitors | 410,000 tested, 1.2% active; note: % is set by controls: 0 for no effect and ±100 for the full control effect; nearly all actives have a fitted effect of over 65% in size
#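 Read-out: total well GFP (ex488/em500-530) summed from mean per-cell fluorescence. Cells: HEPG2 CAGA-GFP, 1% FBS DMEM, 18 h at 37 degrees C with 500 pg/mL final TGF-beta. Unstimulated wells served as the full-inhibition control; stimulated DMSO wells = 0%.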
# HT1080 IDH1KD tx = toxicity to HT-1080 IDH1 knockdown cells (counter line); AID 686971; 360,000 tested, 2% active; HT-1080 IDH1 knockdown viability, ATP luminescence, 48 h; Potency, µM (top dose mostly 46.1 µM), inactives show top-dose activity, negative = toxicity, most hits filed as cytotoxic;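 note: 0% = DMSO wells and -100% = cell-free medium wells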
#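 CellTiter-Glo luminescence after 48 h compound exposure at 37 degrees C of IDH1-knockdown HT-1080 cells in 5% FBS RPMI. %Activity scaled between DMSO wells and cell-free media wells, with curves fitted and assigned curve classes.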
# HT1080-NT tox = kills 2HG-producing HT-1080-NT fibrosarcoma cells; AID 686970; Potency, µM (series often up to 46.1 µM), for inactives: at the top dose activity, negative = less viability, usual class: cytotoxic; HT-1080-NT fibrosarcoma viability, CellTiter-Glo ATP luminescence, 48 h; 360,000 tested, 1.6% active;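 note: NT is the 2HG producing partner of a matched IDH1 knockdown line; 0% = DMSO-treated cells and -100% = media-only wells without cells; nearly all actives have a fitted effect of over 55% in size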
#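 Viability of the 2HG-overproducing fibrosarcoma line after 48 hours of compound exposure at 37 degrees C was determined by luminescence with CellTiter-Glo, and concentration-effect curves were then fitted and categorized.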
# HepG2 viability = kills HepG2 cells in TGF-b inhibitor counter-screen; HepG2 CAGA-GFP viability, ATP luminescence, 18 h; Potency, µM (doses to about 46.1 µM), for inactives: top-dose activity change, negative = cytotoxicity, usual class: cytotoxic; 410,000 tested, 0.76% active; AID 588856
#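 CellTiter-Glo luminescence gave cytotoxicity after 18 hours at 37 degrees C. The cells were HepG2 CAGA-GFP in 1% FBS DMEM, stimulated with 500 pg/mL TGF-beta after compound addition. %Activity was normalised to no-cell wells (complete cell-killing) and DMSO (no toxicity), and curves were fitted and classified.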
# ATXN2 expr inh = ATXN2 expression inhibition | Potency, µM (top dose mostly 57 µM), inactives show at the highest dose activity change, negative = inhibition, actives largely listed as inhibitors | HEK-293 ATXN2-luciferase reporter, luminescence, 24 h | 360,000 tested, 0.72% active; note: % is set by controls: 0 for no effect and ±100 for the full control effect; nearly all actives have a fitted effect of over 55% in size
#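 ATXN2-luciferase reporter cells (luciferase flanked by upstream and downstream ATXN2 gene portions) were treated 24 h at 37 °C with compounds at up to 57 uM. SteadyGlo luminescence gave expression; GF-AFC fluorescence gave viability.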
# ATXN viability = viability counter-screen for ATXN expression inhibitors | Potency, µM (titrated, usually from 56.7 µM), actives largely listed as cytotoxic | 400,000 tested, 0.49% active | S2 cells (HEK-293 line with an ATXN2-luciferase reporter) viability, CellTiter-Fluor protease fluorescence, 24 h | AID 651635; note: nearly all actives have a fitted effect of over 40% in size
# Numbers without * were called inactive; i = inactive; ? = inconclusive; . = not tested or not shown; ! = a repeat was not active. Shown are actives, neighbours in structure and some others; about 3.9% of the full set was active somewhere. Calls come from the whole dose curve; as a rule, active = well fitted curve in the direction sought with a large enough effect; inconclusive = small, poorly fitted or top-dose-only effect, or another doubt; inactive = no such curve, though single readings can be large; an effect the other way counts as inactive or inconclusive. Potency is the fitted concentration of half-maximal effect.
SMILES,TGFb SMAD3 inh,HT1080 IDH1KD tx,HT1080-NT tox,HepG2 viability,ATXN2 expr inh,ATXN viability
COC(=O)c1ccc(CC2(C)C(=O)Nc3ccc(-c4cccc(C(F)(F)F)c4)cc32)o1 (stereo not given),?,?,?,22.4µM*,?,31.6µM*
O=C(CCc1ccccc1)NC(NC(=S)Nc1cccc(Cl)c1)C(Cl)(Cl)Cl (stereo not given),?,16.6%,10.0%,-23.1%,-22.3%,i
COC(=O)c1ccc2nc(-c3ccco3)c(Cc3ccc(OC)cc3C)n2c1,12.6µM*,16.4µM*,?,-30.7%,-5.1%,?
COc1ccc(-c2cc(=S)ss2)cc1,.,.,.,.,-4.1%,i
O=C(NCc1cccnc1)c1cccc(NS(=O)(=O)c2ccc(Br)cc2)c1,1.1%,3.26µM*,4.61µM*,-9.7%,-23.2%,i
CC(C)C(=O)Nc1cccc(C2CN3CCSC3=N2)c1 (stereo not given),.,.,.,.,3.0%,i
COC(=O)c1ccc(C2c3c(-c4ccccc4O)n[nH]c3C(=O)N2Cc2cccnc2)cc1 (stereo not given),2.0%,.,.,7.8%,3.3%,?
CCS(=O)(=O)c1ncc(Cl)c(C(=O)N2CCN(c3ccc(OC)cc3)CC2)n1,.,.,.,11.2µM*,.,.
CN(C)CCNC(=O)c1ccc(COc2ccc(Cl)cc2Cl)cc1,?,?,10µM*,11.2µM*,?,?
COc1ccc(CN2C(=O)C(C)Nc3ncnc(N4CCOCC4)c32)cc1 (stereo not given),?,14.6µM*,?,6.4%,0.7%,i
CCNC1=C(Cl)C(=O)c2ccccc2C1=O,?,?,?,12.6µM*,-22.6%,i
N#CC1=C(N)NC(=S)C(C(N)=O)C1c1ccc(Cl)cc1Cl (stereo not given),?,?,?,7.08µM*,?,23.8µM*
Cc1ccc(CC(=O)NCc2ccc(F)cc2)cc1,-21.5%,7.31µM*,9.2µM*,3.2%,.,i
CCOC(=O)c1[nH]c(C)c(CCC(=O)N2CCN(c3cccc(OC)c3)CC2)c1C,11.3%,.,.,0.8%,2.9%,i
Cc1cc(C(=O)N/N=C/c2cc(Br)ccc2OC(=O)c2ccccc2Cl)n[nH]1,-21.6%,20.6µM*,?,-21.2%,?,.
Cc1ccc(OCc2nc(-c3ccc(C(=O)N4CCN(c5cccc(C(F)(F)F)c5)CC4)cc3)oc2C)cc1,-12.8%,.,.,-17.4%,7.1%,i
O=C(Nc1ccc(NC(=O)c2ccco2)cc1)c1ccc2c(c1)OCCO2,5.6%,-9.9%,-14.0%,6.4%,15.8µM*,?
CCn1c(C)nc2cc(C(=O)NN=C(C)c3ccc(C#N)cc3)ccc21,-8.7%,-1.4%,-9.9%,-14.5%,7.7%,i
CCn1c2ccccc2c2cc(NC(=O)CNCc3ccccc3OC)ccc21,?,6.51µM*,3.66µM*,-60.1%,?,?
COc1cccc(C2CC(=O)Nc3c2c(=O)[nH]c2ncnn32)c1OC (stereo not given),2.6%,.,.,-3.2%,8.5%,i
COc1cccc(NC(=O)CCc2nc(-c3ccccc3F)no2)c1,-17.5%,-1.3%,-23.0%,-14.4%,3.1%,i
O=Nc1c(O)n(Cc2cccc(Cl)c2)c2ccccc12,-28.7%,18.4µM*,14.6µM*,-54.7%,-2.3%,?
CCNC(=O)C1(C)CCCN(Cc2csc(-c3ccc(Cl)cc3)n2)C1 (stereo not given),1.2%,?,0.461µM*,-0.6%,-35.4%,i
CCc1nnc(SCC(=O)N(C)c2ccccc2)c2cc3sccc3n12,?,.,.,-27.9%,.,.
O=C1CCN(S(=O)(=O)c2ccccc2)CCN1CCOCc1ccc(C(F)(F)F)cc1,?,-2.4%,-0.8%,-18.9%,-16.4%,i
SMILES,TGFb SMAD3 inh,HT1080 IDH1KD tx,HT1080-NT tox,HepG2 viability,ATXN2 expr inh,ATXN viability
CCN(Cc1ccccc1)C(=O)C(CC(C)C)NS(=O)(=O)c1ccc2c(c1)CCN2C(C)=O (stereo not given),-0.3%,.,.,-18.2%,-0.4%,i
O=C(c1[nH]c(C(F)(F)F)nc1-c1ccccc1)N1CCN(c2ncccn2)CC1,-1.6%,?,-28.6%,-44.3%,-13.1%,i
COc1ccc(C2c3ccc(O)cc3Oc3ncn4nc(-c5cccnc5)nc4c32)cc1OC (stereo not given),?,14.6µM*,16.4µM*,-13.8%,22.8%,?
COCC(=O)Nc1cc(C(=O)NC2CCc3ccccc32)c2c(c1)nc(-c1ccncc1)n2C (stereo not given),.,.,.,.,.,i
O=C(NCC1Cc2cccc(-c3cccnc3)c2O1)c1cc(-c2ccccc2)n[nH]1 (stereo not given),.,.,.,.,.,i
Cc1ccc(Cc2nc3ccccc3nc2SCC(=O)Nc2ccc3c(c2)OCO3)cc1,-10.0%,.,.,-2.8%,4.2%,i
CCOC(=O)c1cc(OC(=O)c2cccc(Cl)c2)n(-c2ccccc2)n1,-3.2%,.,.,4.4%,.,.
O=C1c2ccccc2-c2onc3c(N4CCN(CCO)CC4)cc(N4CCN(C(=O)c5ccco5)CC4)c1c23,12.6µM*,?,?,17.8µM*,?,.
CCCC(CCC)(C(=O)OCC)C(=O)OCC,.,.,.,.,-7.8%,i
O=C(CN1CCCc2ccccc21)N/N=C/c1ccccc1O,?,?,-21.2%,-31.8%,28.2µM*,i
C=C1C(=O)OC2C=C(CO)C3OC3C3OC3(C)CC(OC(=O)/C(=C/C)COC(C)=O)C12 (stereo not given),?,5.17µM*,-24.1%,-66.1%,?,.
Cc1c(Cl)ccc2c1NC(=O)[C@]21N[C@@H](Cc2ccccc2)[C@H]2C(=O)N(c3ccc(F)cc3)C(=O)[C@H]21,10µM*,?,-22.2%,-56.8%,-16.2%,?
COc1ccc(CC(N)c2csc(Nc3ccccn3)n2)cc1 (stereo not given),?,?,-9.3%,-62.6%,?,?
COc1cc(-c2cccc(Cl)c2)cc2c1OCCN(C(=O)CCn1ccc(C)n1)C2,.,.,.,.,.,i
COc1ccc2c(c1)c(CC(=O)Nc1nnc(C3CC3)s1)c(C)n2C(=O)c1ccc(Cl)cc1,-12.9%,?,23.1µM*,-7.7%,-2.7%,?
NCCCN(Cc1ccc(Cl)c(Cl)c1)c1ccccn1,.,11.2µM*,12.6µM*,.,.,.
Fc1ccc(-n2cc(CNCCc3ccccn3)c(-c3ccccc3Cl)n2)cc1,8.3%,20.6µM*,20.6µM*,4.0%,-22.3%,i
COc1cccc(CNC(=O)COC(=O)c2ccc(-c3ccc(O)cc3)cc2)c1,-5.6%,20.6µM*,?,-9.2%,.,?
O=[N+]([O-])c1ccc(Nc2ccccc2)c2nonc12,?,-9.2%,-4.0%,-32.6%,.,.
Cc1cc(C(=O)C(C)Sc2cccc[n+]2[O-])c(C)n1-c1ccc(Cl)cc1 (stereo not given),16.6%,23.1µM*,?,4.8%,-1.0%,i
CC(=O)c1ccc(-c2cnc3c(NC=O)cc(-c4ccc(S(C)(=O)=O)cc4)cn23)cc1,-7.6%,6.51µM*,?,-1.9%,-5.2%,?
NCCCNCCCCNC(=O)C(O)NC(=O)CCCCCCN=C(N)N (stereo not given),.,.,.,.,.,i
O=C(N/N=C\c1ccc([N+](=O)[O-])o1)C1COc2ccccc2O1 (stereo not given),15.8µM*,20.6µM*,?,-146.2%,-31.2%,i
